# Results: PubChem BioAssay AID1347043 (National Center for Advancing Translational Sciences (NCATS), 2019)
# Screen size: about 76,000 compounds; about 1,900 (2.5%) were called active. Roughly 5% stayed inconclusive and do not appear here. Calls come from the whole dose curve; as a rule, active = well fitted inhibition curve with a large enough effect; inconclusive = small, poorly fitted or top-dose-only effect; inactive = flat fitted curve, though single readings scatter. The list comes from a sample in which actives are over-represented; it also holds similar structures and randomly drawn compounds. Entries that show only a call come without a potency.
# Molecular target: Luciferin 4-monooxygenase (Photinus pyralis) (UniProt P08659)
# Sequence (P08659 whole entry, looked up): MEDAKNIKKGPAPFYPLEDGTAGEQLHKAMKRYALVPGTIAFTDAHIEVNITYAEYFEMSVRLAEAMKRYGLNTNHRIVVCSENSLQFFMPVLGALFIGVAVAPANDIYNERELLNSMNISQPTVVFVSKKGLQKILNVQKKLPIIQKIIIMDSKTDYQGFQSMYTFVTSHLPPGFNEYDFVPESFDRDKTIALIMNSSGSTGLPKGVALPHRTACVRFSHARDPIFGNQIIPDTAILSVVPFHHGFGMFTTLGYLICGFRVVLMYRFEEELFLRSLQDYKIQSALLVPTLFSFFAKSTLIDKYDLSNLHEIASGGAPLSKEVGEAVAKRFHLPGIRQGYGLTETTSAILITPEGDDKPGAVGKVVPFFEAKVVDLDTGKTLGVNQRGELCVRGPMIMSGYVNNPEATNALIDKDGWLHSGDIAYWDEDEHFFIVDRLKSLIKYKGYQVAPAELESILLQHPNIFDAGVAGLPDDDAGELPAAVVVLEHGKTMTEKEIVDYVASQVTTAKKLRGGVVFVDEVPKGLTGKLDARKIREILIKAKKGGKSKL
# Experiment: Firefly luciferase inhibition profiling of diverse chemical library using quantitative high-throughput screening; note: nearly all actives have a fitted effect of over 65% in size
# Conditions: purified P. pyralis luciferase, luminescence, biochemical; series mostly up to 115 µM
# Summary of the method: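 FLuc 10nM, D-luciferin 10uM, ATP 10uM, Mg acetate 10mM, Tris acetate pH 7.5, Tween/BSA; cpd qHTS; enzyme added last; CCD luminescence.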
# Potency is the fitted concentration of half-maximal effect.
row,Compound,Potency
1,CN(Cc1ccccc1)C(=O)C[C@@H]1CCNC[C@@H]1Cc1cc(-c2ccc(C(C)(C)C)cc2)on1,inactive
2,Cc1ccc(C2Cn3nnc(C(=O)N4CCN(C(=O)COc5cccc(C)c5)CC4)c3CO2)cc1 (configuration not stated),inactive
3,O=C(NC1CCN(c2cc(-c3ccc(Cl)cc3)[nH]n2)C1)c1c[nH]c2ccccc12 (configuration not stated),inactive
4,Cc1ncoc1C(=O)N1CCCn2ccnc2C1c1ccccc1 (configuration not stated),inactive
5,CNC(=O)[C@@H]1CN(C(=O)c2n[nH]c3ccccc23)C[C@H]1c1n[nH]c(C)n1,inactive
6,O=C(NC1CCCN(c2cc(-c3ccc(F)cc3)[nH]n2)C1)c1ccc(Br)cc1 (configuration not stated),inactive
7,CN(C)c1ccc(C(=O)N2CCN(C(=O)c3nnn4c3COC(c3ccc(Cl)cc3)C4)CC2)cc1 (configuration not stated),inactive
8,O=C([C@@H]1C[C@H](F)CN1C(=O)c1ccccc1OC(F)(F)F)N1CCCCC1,inactive
9,CN(C)c1cccc(Nc2cc3c(cn2)NCCN(Cc2ccccc2)C3)c1,inactive
10,CCNC(=O)O[C@@H]1CO[C@H]2[C@@H]1OC[C@@H]2NC(=S)Nc1cccc2ccccc12,inactive
11,COc1ccc(CN2CCc3nn(CC4CC4)c(=O)n3CC2)cc1,inactive
12,Cc1cccc(C(=O)N2C[C@@H](F)C[C@H]2C(=O)N2CCCCC2)c1,inactive
13,O=C(CCC1CCCC1)N1CCC2(CC1)CC(O)CCO2 (configuration not stated),inactive
14,O=C(NCc1ccnc2[nH]ccc12)c1ccccn1,28.2 µM (active)
15,COc1ccc(C2Cn3nnc(C(=O)N4CCN(C(=O)c5ccc(C)cc5C)CC4)c3CO2)cc1 (configuration not stated),inactive
16,COc1ccccc1N1CCN(C(=O)Cn2c(N3CCc4ccccc4C3)nc(C)cc2=O)CC1,inactive
17,COc1ccc(CN2C[C@H]3CN(Cc4ccc(NC(C)=O)cc4)CCN3C2=O)cc1,inactive
18,CN(C)Cc1cn2c(=O)n(C)cc(-c3cccc(OCc4ccccc4)c3)c2n1,inactive
19,CCCCNC(=O)C1CCN(C(=O)c2nnn3c2COC(c2ccc(C)cc2)C3)CC1 (configuration not stated),28.2 µM (active)
20,O=C(NC1CCCN(c2cc(-c3ccccc3)[nH]n2)C1)c1cccc(Cl)c1 (configuration not stated),inactive
21,CC(c1cccc(-c2cnc(C(=O)O)cn2)c1)N1CCCC1 (configuration not stated),inactive
22,CC(C)CCN1C(=O)CC[C@]2(C(=O)N3CCN(C)CC3)CCCC[C@@H]12,inactive
23,O=C(CCc1ccccc1)NCCn1cccc1-c1nc(-c2ccc3c(c2)OCO3)no1,50.1 µM (active)
24,CCNC(=O)C1C(c2cccc(NC(=O)c3ccc(OC)cc3)c2)OC(=O)N1Cc1ccc(C)cc1 (configuration not stated),11.2 µM (active)
25,COc1ccc(NC(=O)CCC2CCN(S(=O)(=O)c3ccc(C)cc3)CC2)cc1F,inactive

row,Compound,Potency
1,Cc1ccc(C(=O)N2CCN(C(=O)c3nnn4c3COC(c3ccccc3)C4)CC2)cc1 (configuration not stated),inactive
2,CCCNC(=O)N(C1CCOCC1)C1CCN(C(=O)c2ccncc2)CC1,inactive
3,CN(C)C[C@@H]1CN(C)C[C@H]1NC(=O)c1cc2ccccc2[nH]1,39.8 µM (active)
4,c1ccc(CN2CCNc3cc(NCc4cccnc4)ncc3C2)cc1,inactive
5,O=C(NCCC1CCN(C(=O)Nc2cc(F)ccc2F)CC1)c1cc(F)ccc1F,inactive
6,CCCCCCOC(=O)C1=CN(C)S(=O)(=O)N=C1C,inactive
7,Cn1cnnc1CC1CCN(c2nnnn2-c2ccccc2)CC1,inactive
8,C=CCN(C)C(=O)[C@@H](C)C1CC[C@@]2(C)Cc3sc(Nc4c(Cl)cccc4Cl)nc3[C@@H](C)[C@@H]2[C@H]1O (some centres not stated),inactive
9,COc1cncc(-c2cccc(COc3ccc4c(cnn4CC[S+](C)(=O)[O-])c3)c2)c1,inactive
10,Cc1cn2nc(C(=O)NCc3ccc(F)cc3)cc2c(N2CCCC2)n1,inactive
11,COc1ccc(CN2CCc3oc(C)c(C(=O)NC(C)Cn4ccc(C)n4)c3C2)cc1 (configuration not stated),inactive
12,Cc1cn2nc(C(=O)N3CCC(NC(=O)c4ccc(C#N)cc4)CC3)cc2c(=O)[nH]1,inactive
13,CCOC(=O)C1CCN(C(=O)c2ccc(-c3ccc(N4CCCCCC4)nc3)cc2)CC1,inactive
14,O=C(C1CC1)N1CCCC(c2noc(COc3ccccc3F)n2)C1 (configuration not stated),35.5 µM (active)
15,Cc1ccc(NC(=O)Cn2cccc2-c2nc(-c3ccc4c(c3)OCO4)no2)cc1Cl,inactive
16,O=C(CC1CCCC1)N1CCOc2ccc(CN3CCc4ccccc4C3)cc2C1,inactive
17,Cc1noc(-c2cccc(OC3CN(C(=O)c4ccco4)C3)c2)n1,inactive
18,COCCOCC(=O)N1CCCC(c2nc(-c3ccccc3)no2)CCNC(=O)CC1 (configuration not stated),inactive
19,O=[N+]([O-])c1cccc(-c2noc([C@@H]3C[C@@H](O)CN3Cc3cccnc3)n2)c1,inactive
20,O=C(NCc1ccccc1)C1CCN(C(=O)c2ncn3c2COC(c2ccccc2)C3)CC1 (configuration not stated),3.16 µM (active)
21,COc1cc(F)ccc1-c1ccc(COc2ccc3c(cnn3CCC(=O)O)c2)cc1,44.7 µM (active)
22,O=C(Nc1ccc(Cl)cc1)C1CCN(C(=O)c2ncn3c2COC(c2ccc(F)cc2)C3)CC1 (configuration not stated),22.4 µM (active)
23,C=CCC1(OC)CCN(C(=O)c2cnn3cc(CN(CC)CC)cnc23)CC1,inactive
24,Cn1cc(CC(=O)N2CCCc3ncc(C(N)=O)cc32)c2ccccc21,inactive
25,O=C(NCC1CC1)C1CCN(C(=O)c2ncn3c2COC(c2ccccc2)C3)CC1 (configuration not stated),10 µM (active)

row,Compound,Potency
1,COc1ccccc1OCc1cc(C(=O)NCc2n[nH]c3c2CCC3)n[nH]1,inactive
2,Cc1cccc(S(=O)(=O)N2CCc3c(C(=O)NC(C)C)cccc32)c1,inactive
3,CC(=O)Nc1cccc(-c2nnc3n2CCCC3)c1,inactive
4,Cc1nc(-c2ccccc2)n(CC(=O)NCc2ccc(F)cc2)c(=O)c1CCO,inactive
5,O=[N+]([O-])c1ccccc1CN1C[C@H](O)C[C@H]1c1nc(-c2ccc(F)cc2)no1,50.1 µM (active)
6,Cc1ocnc1C(=O)N1CCc2nc(N)nc(N3CC[C@H](O)C3)c2CC1,inactive
7,CC(C)NC(=O)N1CCN2C(=O)N(Cc3ccc(F)cc3)C[C@H]2C1,inactive
8,CCNC(=O)N1CCCC1c1noc(CCC(=O)NCC2CC2)n1 (configuration not stated),inactive
9,Cc1cccc(-c2cccc(NC(=O)C3CCCN(C(=O)CC(F)(F)F)C3)c2)c1 (configuration not stated),11.2 µM (active)
10,O=C(Nc1ccc(Cl)cc1)c1nc2c(o1)CCN(Cc1ccsc1)CC2,17.8 µM (active)
11,CC(C)CCN1C(=O)CC[C@]2(C(=O)N3CCN(CC(C)C)CC3)CCCC[C@@H]12,inactive
12,CC1=C[C@@H](CN2CCOCC2)[C@H](C(C)C)C[C@H]1Cc1nnc(-c2ccc([N+](=O)[O-])cc2)o1,inactive
13,CN1N=C(C(=O)N2CCC(CCC(=O)Nc3ccc4c(c3)OCCO4)CC2)CCC1=O,inactive
14,Cc1nnn2c(C(=O)NC3CC3)cccc12,7.08 µM (active)
15,COc1ccc(-c2ccc3ncc(Nc4ccc(C(F)(F)F)cc4)n3n2)cn1,inactive
16,CC(=O)N1CCc2sc(C(=O)NCc3ccc(F)cc3Cl)cc2C1,inactive
17,Cc1cccnc1NC(=O)C1c2ccccc2C(=O)N(C2CCCC2)C12CCCC2 (configuration not stated),inactive
18,COCCNC(=O)CCc1c(C)nn(-c2ccccc2)c1Oc1ccccc1F,inactive
19,O=C(Nc1ccccc1)c1nc2c(o1)CCN(Cc1cccc(Cl)c1)CC2,1.58 µM (active)
20,O=C(Nc1cccc(F)c1)N1CCCC(CN2CCOCC2)CC1 (configuration not stated),inactive
21,CCn1nccc1C(=O)N1CCCC1c1cc(C)no1 (configuration not stated),inactive
22,CCOc1ccc(C(=O)N2CCCN(C(=O)C3CC3)c3ccccc32)cc1,inactive
23,Cc1ccc(C(=O)Nc2ccc3c(N4CCCCC4)ncnc3c2)s1,22.4 µM (active)
24,CCn1c(CN(C)C)nnc1C1CCN(Cc2ccc(-n3ccnc3)cc2)CC1,inactive
25,CCN1CCN(C(=O)C23CCCC=C2N(C2CCCC2)C(=O)CC3)CC1 (configuration not stated),39.8 µM (active)

row,Compound,Potency
1,Cc1ccc2nc(CO[C@H]3CN(C4CCOCC4)C[C@H]3F)[nH]c2c1,inactive
2,Cc1cccc2c(C3CCN(S(=O)(=O)c4cc(Cl)cc(Cl)c4)CC3)c[nH]c12,inactive
3,COc1ccc(-c2nc3ccncc3[nH]2)cc1,31.6 µM (active)
4,Cc1c(Cl)cccc1NC(=O)N1C[C@@H](F)C[C@H]1C(=O)N1CCc2ccccc2C1,inactive
5,CC[C@H]1CN(C(=O)Nc2ccccc2)CC[C@H]1CC(=O)Nc1ccccc1,inactive
6,CNc1nc(C(=O)NCc2ccc3[nH]c(-c4ccc(F)cc4)c(C)c3c2)cs1,12.6 µM (active)
7,CCc1cccc(C)c1NC(=O)Cn1ccn2nc(-c3ccc(F)cc3)c(CO)c2c1=O,inactive
8,Cc1ccc(S(=O)(=O)N2CCC(CCC(=O)NCc3ccccc3)CC2)cc1,inactive
9,CC1(NC(=O)C2CC2)CN(c2ccc(OC(F)(F)F)cc2)C1,inactive
10,O=C(Nc1cccc(Cl)c1)C1CCCN(c2nc3ncccc3o2)C1 (configuration not stated),inactive
11,COc1ccc(-c2cc(N3CCC(NC(=O)c4ccc(N(C)C)cc4)C3)n[nH]2)cc1 (configuration not stated),inactive
12,COc1ccc(CN2CCC3(COc4ccccc4C(=O)N3)C2)cc1 (configuration not stated),inactive
13,COc1ccc(-c2nccc3c(=O)cc(N(C)c4ccccc4)oc23)cn1,inactive
14,O=C(NC1CCCN(c2cc(-c3ccc(Cl)cc3)[nH]n2)C1)c1ccccc1F (configuration not stated),inactive
15,Cc1ccc(CNC(=O)N2CCN(C(=O)N3CC4CC(C3)[C@H]3CCCC(=O)N3C4)CC2)cc1 (some centres not stated),inactive
16,Cc1ccc(-c2nc(CNS(=O)(=O)C3CC3)[nH]c2-c2ccccn2)cc1,inactive
17,O=C(CC1CCCC1)N1CCC(c2nc(C3CCOCC3)no2)CC1,inactive
18,COCCNC(=O)[C@H]1C[C@H](Oc2cccnc2)CN1S(=O)(=O)c1cn(C)cn1,inactive
19,Cc1cccc(-c2cc(C3CCN(S(=O)(=O)c4cccc(C#N)c4)CC3)[nH]n2)c1,inactive
20,c1cc(N2CCOCC2)ccc1-c1cc(-c2cn[nH]c2)c2cncn2c1,22.4 µM (active)
21,COc1ccc(S(=O)(=O)N2CCc3c(C(=O)NCc4ccncc4)cccc32)cc1,inactive
22,Cc1cccnc1C(=O)N[C@@H]1CN(c2ncccn2)C[C@H]1CO,inactive
